This is an account of results in PubChem BioAssay (EPA / NIEHS).

Several values for one entry are separate records, joined by “and”; a condition that tells them apart may be missing. Equal values may be shown once. The source holds several records for some structures; these can differ, active in one and inactive in another. Activity calls are given as the source filed them. Rule for the calls: active = hit-call score of the fitted dose curve at least 0.9, where 1 is the maximum; inactive = score below 0.9.

Read-out in the assay: C-C motif chemokine 2 (Homo sapiens) (UniProt P13500)
In words: BSK_KF3CT_MCP1: BioMAP Diversity Plus: KF3CT Assay for Monocyte Chemoattractant Protein 1 (MCP1/CCL2) Biomarker Activity (AID 2283073). To be noted: primary human keratinocytes with fibroblasts; actives raise or lower the signal. On the procedure: BSK_KF3CT is a cell-based, multiplexed-readout assay that uses keratinocytes and foreskin fibroblasts, a human skin primary cell co-culture, with measurements taken at 24 hours after chemical dosing in a 96-well plate.BSK_KF3CT_MCP1 is an assay component measured in the BSK_KF3CT assay. It measures MCP-1 antibody related to regulation of gene expression using ELISA technology.Data from the assay component BSK_KF3CT_MCP1 was analyzed into 1 assay endpoint. This assay endpoint, BSK_KF3CT_MCP1, was analyzed with bidirectional fitting relative to DMSO as the negative control and baseline of activity. Using a type of binding reporter, gain or loss-of-signal activity can be used to understand changes in the signaling as they relate to the gene CCL2. Furthermore, this assay endpoint can be referred to as a primary readout, because this assay has produced multiple assay endpoints where this one serves a signaling function. To generalize the intended target to other relatable targets, this assay endpoint is annotated to the cytokine intended target family, where the subfamily is chemotactic factor.
The levels of cell surface (or secreted, indicated by the prefix "s") biomarker endpoints were measured by ELISA. Overt cytotoxicity to cells in confluent adherent cultures (all systems other than the BT system) was assessed by measuring total protein levels using sulforhodamine B (SRB) staining in parallel cultures at the time of biomarker measurements, indicated as SRB endpoints. For proliferation assays for adherent cell types, individual cell types are cultured at sub-confluence and relative cell numbers quantified by SRB staining at time points optimized for each system (48 h: 3C and CASM3C systems; 72 h: BT and HDF3CGF systems; 96 h: SAg system). SRB was performed by staining cells with 0.1% SRB after fixation with 10% TCA and reading wells at 560 nm.Viability and proliferation of PBMC (T cells) was quantified by Alamar Blue reduction for the SAg and BT systems. For PBMC viability (referred to as PBMC Cytotoxicity within the assay endpoint names), cells were plated (75,000/well in a 96-well plate) and then chemical samples added for 1 h before addition of activators, SEB and TSST-1 (20 ng/mL final concentration each). Cells were incubated for 90 h. Then, Alamar Blue (20 uL/well) (Invitrogen, Cat DAL1100) was added for 6 h, and the plates were read with a fluorescence microplate reader at 546/580 nm (excitation/emission). For PBMC proliferation, cells were plated and activated as above but incubated for only 16 h prior to addition of Alamar Blue. Plates were read after 6 h.
As for `O=c1c2ccccc2c(=O)c2c1cc(Cl)c1[nH]c3c([nH]c12)c(Cl)cc1c(=O)c2ccccc2c(=O)c13`, the result was inactive.

Regarding `O=S(=O)(c1ccccc1)c1ccccc1`, the outcome was inactive.

As to `CCCOC(=O)c1ccccc1C(=O)OCCC`, the result was inactive.

On to `C=CCN(CC=C)C(=O)C(Cl)Cl`, for which the outcome was inactive.

For `CC1(C)[C@H](C(=O)O[C@H](C#N)c2cccc(Oc3ccccc3)c2)[C@@H]1C=C(Br)Br`, the outcome was inactive.

On to `O=C(CCl)c1ccccc1`, for which the AC50 was 32 µM (active).

As to `CC(C)COP(=O)(OCC(C)C)OCC(C)C`, the result was inactive.

For the compound `O=P1(NCCCl)OCCCN1CCCl` (stereo not drawn), the result was inactive.

For `CC(C)CCCCCCCOC(=O)c1ccccc1C(=O)OCCCCCCCC(C)C`, the result was inactive.

Take `CC(C)CCCCCCCOP(=O)(Oc1ccccc1)Oc1ccccc1`: the AC50 was 31.4 µM (active).

On to `O=C1C=CC(=O)C=C1`, for which the AC50 was 27.7 µM (active) and 16.1 µM (active).

For the compound `CCCC[N+](CCCC)(CCCC)CCCC`, the result was inactive.

In the case of `Clc1ccc(-c2ccccc2)cc1`, the outcome was inactive.

On to `CCC(C)c1cc([N+](=O)[O-])cc([N+](=O)[O-])c1OC(=O)C=C(C)C` (stereo not drawn), for which the AC50 is 36.7 µM (active).

As to `C=CC(=O)OCC(CC)CCCC` (stereo not drawn), the outcome was inactive.

Take `c1ccc(Nc2ccc3ccccc3c2)cc1`: the AC50 is 30.9 µM (active).

On to `O=C1C(Cl)=C(Cl)C(=O)C(Cl)=C1Cl`, for which the AC50 is 10.1 µM (active).

As for `O=[N+]([O-])c1ccc(Cl)cc1`, the outcome was inactive.

`CC(=O)/C=C/c1ccccc1`: the outcome was inactive.

For the compound `[Cd+2].[Cl-].[Cl-]`, the AC50 is 20 µM (active) and 14.1 µM (active).

On to `O=[N+]([O-])C=Cc1ccccc1`, for which the half-maximal activity concentration (AC50) was 20 µM (active).

For `O=C(O)CCCc1ccc(N(CCCl)CCCl)cc1`, the AC50 was 30 µM (active) and the result was inactive.

Turning to `CC(C)(C)C(=O)CCl`, the outcome was inactive.

Regarding `N#CCCCCC#N`, the result was inactive.

On to `COC(C)(C)CCC[C@H](C)C/C=C/C(C)=C/C(=O)OC(C)C`, for which the result was inactive.

As to `Cc1ccc(OP(=O)(Oc2ccc(C)cc2)Oc2ccc(C)cc2)cc1` (tested in a mixture with another compound), the outcome was inactive.

For the compound `COCC(=O)N(c1c(C)cccc1C)N1CCOC1=O`, the outcome was inactive.

Turning to `CCCCCCCCCCCC#N`, the result was inactive.

Consider `CC(C)(c1cc(Cl)c(O)c(Cl)c1)c1cc(Cl)c(O)c(Cl)c1`, for which the AC50 is 10 µM (active).

On to `Nc1ccc(-c2ccc(N)c(N)c2)cc1N`, for which the result was inactive.

For the compound `O=[N+]([O-])O`, the outcome was inactive.

Regarding `Oc1ccc(C2(c3ccc(O)cc3)c3ccccc3-c3ccccc32)cc1`, the AC50 was 5.75 µM (active) and 6.7 µM (active).

In the case of `CCc1cc(C)cc(CC)c1-c1c(OC(=O)C(C)(C)C)n2n(c1=O)CCOCC2`, the outcome was inactive.

`CC(C)(C)C(O)C(Oc1ccc(-c2ccccc2)cc1)n1cncn1` (stereo not drawn): the result was inactive.

As to `Oc1cc(Cl)ccc1Cl`, the result was inactive.

Regarding `O=c1[nH]c(Cl)c(Cl)cc1Cl`, the result was inactive.

For the compound `CNC(=O)Oc1cc(C)c(SC)c(C)c1`, the result was inactive.
